Source: PubChem BioAssay (Tox21)
Records with an inconclusive call do not appear. Values without a mark were called inactive. Activity calls are given as the source filed them. Calls come from the whole dose curve; as a rule, active = well fitted cell-killing curve with a large enough effect in the repeat runs; inconclusive = weak or mixed curves, or effect the other way; inactive = flat fitted curve, though single readings scatter.

Assay: qHTS assay to identify small molecule antagonists of the constitutive androstane receptor (CAR) signaling pathway - cell viability counter screen (AID 1224837); note: nearly all actives have a fitted effect of over 45% in size
Conditions: HepG2-CYP2B6-hCAR viability, CellTiter-Fluor, 23 h, co-treated with 50 nM CITCO; series mostly up to 92.4 µM; activity change, negative = cytotoxicity: at the top concentration
Description: National Center for Advancing Translational Sciences [NCATS]
NIH Chemical Genomics Center [NCGC]
U.S. Environmental Protection Agency [EPA]
National Institutes of Environmental Health Sciences [NIEHS]
National Toxicology Program [NTP]
U.S. Food and Drug Administration [FDA]
The constitutive androstane receptor (CAR) is a nuclear receptor which regulates multiple drug metabolizing enzymes (DMEs) and transporters. Activating CAR will generally increase the transcription and subsequent translation of CYP2B6 and CYP3A4. These two DMEs represent about 50% of the drug metabolizing potential in the body. When CAR is deactivated, the metabolizing potential in the body will decrease, subsequently increasing the toxicity in the body or lowering the therapeutic potential of a pro-drug. Recently, there have also been studies performed indicating CARs role in energy metabolism and cancer therapy. Therefore, inhibiting CARs activity could have a potential effect on diabetes and cancer. Identifying environmental toxins and compounds which modulate CAR, through the use of the Tox21 10K compound collection, will be an important step in determining the toxicity and potential therapeutic effects these factors will have on the human body. To differentiate true CAR antagonists from cytotoxic substances, the assay is multiplexed with a cell viability assay.
Tox21 Assay Protocol Summary:
A double-stable (hCAR and CYP2B6-2.2kb) transfected cell line, derived from human hepatoma (HepG2) cells, was utilized for the duration of the quantitative high-throughput screens. The HepG2-CYP2B6-hCAR cells were dispensed at 2500 cells/4 uL/well in 1536-well white solid bottom plates using a Multidrop Combi. After the assay plates were incubated at 37 C/5% CO2 for 4 hrs, 23 nL of compounds at 15 concentrations (from 5-48 columns) or positive control (from 1 to 4 columns) were transferred to the assay plates using a Pintool station. One uL of CITCO (final concentration = 50 nM) was added, using a Flying Reagent Dispenser, inside each well. After a 23 hr incubation period at 37 C/5% CO2, 1 uL of CellTiter-Fluor reagent was added into each well of the assay plates using a Flying Reagent Dispenser. The fluorescence intensity in the plates was then measured using a ViewLux plate reader.
% is set by controls: 0 for no effect and ±100 for the full control effect; potency is the fitted concentration of half-maximal effect.

| Structure (SMILES) | activity change, negative = cytotoxicity | Potency |
| --- | --- | --- |
| O=C1c2ccccc2C(=O)c2c(O)c(O)cc(O)c21 | -13.9% | – |
| CCCCCCCCC(CCCCCC)C(=O)O (stereo not given) | 10.3% | – |
| CN1C(=O)OC(C)(C)C1=O | 0.239% | – |
| CCOc1ccccc1O[C@H](c1ccccc1)[C@H]1CNCCO1 | 0.731% [at 42.5 µM] | – |
| CC(O)c1ccccc1 (stereo not given) | -0.372% | – |
| C=COCC(C)C | -9.46% | – |
| CC(=O)Nc1cc(S(=O)(=O)O)cc2cc(S(=O)(=O)O)c(N=Nc3ccccc3)c(O)c12 | – | 27.3 µM (active) |
| Nc1cccc2c1CN(C1CCC(=O)NC1=O)C2=O (stereo not given) | -11.5% [at 42.5 µM] | – |
| CCOC(=O)c1ccc(OCCN2C[C@H](O)[C@@H](O)[C@H](O)[C@H]2CO)cc1 | -0.116% [at 42.5 µM] | – |
| CC(=O)NC1(c2cccc(F)c2)CCN(CC[C@@]2(c3ccc(Cl)c(Cl)c3)CN(c3ccccc3)C(=O)CO2)CC1 | – | 54.6 µM (active) |
| COc1cc(N)c(Cl)cc1C(=O)NC1CCN(CCCOc2ccc(F)cc2)CC1OC (stereo not given) | -19.6% [at 42.5 µM] | – |
| Cc1cc(C)cc(N)c1 | -3% | – |
| CCOC(=O)c1ccccc1C(=C1C=C(Br)C(=O)C(Br)=C1)c1cc(Br)c(O)c(Br)c1 | -5.88% [at 42.5 µM] | – |
| Cc1ccc(Cl)c(Nc2ccccc2C(=O)O)c1Cl | 3.13% [at 42.5 µM] | – |
| CC1=C(CC=O)C(C)(C)CCC1 | -11.7% | – |
| NNC(=O)CP(=O)(c1ccccc1)c1ccccc1 | 0.666% [at 42.5 µM] | – |
| CCOC(=O)OC(C)OC(=O)[C@@H]1N2C(=O)[C@@H](NC(=O)[C@H](N)c3ccccc3)[C@H]2SC1(C)C (stereo not given in full) | 5.93% [at 42.5 µM] | – |
| CCOC(=O)c1ccc(I)cc1 | -0.756% | – |
| C=C(C)[C@@H]1CCC2=CCC[C@@H](C)[C@]2(C)C1 | -7.26% | – |
| c1ccc(C[n+]2cccc3ccccc32)cc1 | -7.21% | – |

| Structure (SMILES) | activity change, negative = cytotoxicity | Potency |
| --- | --- | --- |
| NCCNCCO | 2.51% | – |
| COc1ccccc1Oc1c(NS(=O)(=O)c2ccc(C(C)(C)C)cc2)nc(-c2ncccn2)nc1OCCO | -0.0143% [at 42.5 µM] | – |
| O=C(OC(=O)c1ccccc1)c1ccccc1 | 11.9% | – |
| COC(=O)C1=C(C)NC(C)=C(C(=O)O[C@@H]2CCCN(Cc3ccccc3)C2)[C@@H]1c1cccc([N+](=O)[O-])c1 | -20.2% [at 42.5 µM] | – |
| C[C@H]1c2cccc(O)c2C(O)=C2C(=O)[C@]3(O)C(O)=C(C(N)=O)C(=O)[C@@H](N(C)C)[C@@H]3[C@@H](O)[C@@H]21 | 27.5% [at 42.5 µM] | – |
| CC(=O)[C@H]1[C@H](C#N)C[C@H]2[C@@H]3CC=C4C[C@@H](O)CC[C@]4(C)[C@H]3CC[C@@]21C | -19.6% [at 42.5 µM] | – |
| COc1ccc(OC(=O)N(CC(=O)O)Cc2ccc(OCCc3nc(-c4ccccc4)oc3C)cc2)cc1 | -11.1% [at 42.5 µM] | – |
| O[C@@H]1CO[C@H]2[C@@H]1OC[C@@H]2O | 5.82% [at 42.5 µM] | – |
| CCCCC(CC)CN (stereo not given) | 5.13% | – |
| CC(=O)Oc1ccc([N+](=O)[O-])cc1CCl | – | 30.6 µM (active) |
| Cc1ccc2c(Br)cc(Br)c(O)c2n1 | 0.489% [at 42.5 µM] | – |
| OC1(c2ccccc2)CCNCC1 | 2.02% [at 42.5 µM] | – |
| CCc1ccccc1 | 3.49% | – |
| CC(C)(C)C(=O)C(=O)O | 0.946% | – |
| CCn1cc(C(=O)O)c(=O)c2cc(F)c(N3CCNCC3)cc21 | -3.17% [at 42.5 µM] | – |
| OCCN1CCN(CCCN2c3ccccc3Sc3ccc(Cl)cc32)CC1 | – | 29.8 µM (active) |
| CC(C)Nc1cccnc1N1CCN(C(=O)c2cc3cc(NS(C)(=O)=O)ccc3[nH]2)CC1 | -4.6% [at 42.5 µM] | – |
| O=[N+]([O-])c1ccc(O/N=C/c2cc(Br)c(O)c(Br)c2)c([N+](=O)[O-])c1 | – | 34.2 µM (active) |
| CCCCN(CCCC)C(C(N)=O)c1ccc(OC)cc1 (stereo not given) | 0.948% [at 42.5 µM] | – |
| CC(=O)N/N=C/c1ccc([N+](=O)[O-])o1 | -6.09% [at 42.5 µM] | – |
